Screens from PubChem.
Shown is part of a subset that was picked to be rich in hits.
Vaccinia mCherry – qHTS for Stage-Specific Inhibitors of Vaccinia Orthopoxvirus: mCherry Reporter Primary qHTS | Vaccinia virus mCherry reporter infection, fluorescence | Potency, µM (titrated, usually from 36.5 µM), for the others: at the highest dose activity change, negative = inhibition, hits mostly inhibitors | hit rate 0.63% among 310,000; calls by dose curve; tested in A549 cells; further: potency means the concentration at half of the fitted maximal effect; on the % scale 0 is the no-effect control and ±100 the full control effect; nearly all actives have a fitted effect of over 35% in size
Marburg entry inh – qHTS for inhibitors of binding or entry into cells for Marburg Virus. Marburg virus pseudotyped entry inhibition, cell reporter. Potency, µM (doses to about 37.8 µM), for inactives: at the highest dose activity change, negative = inhibition, hits mostly inhibitors. hit rate 1.8% among 300,000. AID 540276, 2011; calls by dose curve; tested in HEK293 cells; further: potency means the concentration at half of the fitted maximal effect; on the % scale 0 is the no-effect control and ±100 the full control effect
Shiga toxin inh – A qHTS for Small Molecule Inhibitors of Shiga Toxin | AID 2315, 2010 | Vero cells, Shiga toxin protein synthesis inhibition reporter | hit rate 9.2% among 290,000 | inhibition, % at 38.7 µM; in the data active means inhibition mostly above about 28%, no sharp cut-off; inactive means mostly below about 43%; further: 0% is about no effect
VACV Venus inh – qHTS for Stage-Specific Inhibitors of Vaccinia Orthopoxvirus: Venus Reporter Primary qHTS. Potency, µM (titrated, usually from 36.5 µM), without a hit: at the top dose activity change, negative = inhibition, usual class: inhibitors. Vaccinia virus Venus reporter expression, fluorescence. hit rate 0.46% among 330,000; calls by dose curve; tested in A549 cells; further: potency means the concentration at half of the fitted maximal effect; on the % scale 0 is the no-effect control and ±100 the full control effect; nearly all actives have a fitted effect of over 30% in size
CHX counter – Cycloheximide Counterscreen for Small Molecule Inhibitors of Shiga Toxin. cell reporter, cycloheximide protein synthesis inhibition counterscreen. max response, %. hit rate 12% among 300,000; in the data active means max response mostly above about 13%, no sharp cut-off; inactive means mostly below about 14%; further: read at 38.3 µM for the half of the compounds with a filed dose; 0% is about no effect
LASV entry inh – qHTS for Inhibitors of binding or entry into cells for Lassa Virus | Lassa virus pseudotype entry inhibition, cell reporter | Potency, µM (highest dose often 37.9 µM), for inactives: at the top dose activity change, negative = inhibition, actives largely listed as inhibitors | hit rate 1.2% among 300,000; calls by dose curve; tested in HEK293 cells; further: potency means the concentration at half of the fitted maximal effect; on the % scale 0 is the no-effect control and ±100 the full control effect; nearly all actives have a fitted effect of over 50% in size
* = called active by the depositor; i = inactive; u = inconclusive; x = no result shown; ! = not confirmed by another sample; [ ] = another dose, or the depositor's remark.

SMILES	Vaccinia mCherry	Marburg entry inh	Shiga toxin inh	VACV Venus inh	CHX counter	LASV entry inh
O=C(N/N=C/c1ccoc1)c1cc(O)cc(O)c1	-2%	-2%	-28	12%	11	9%
COc1ccc(-c2nnc(SCC(N)=O)n2N)cc1	i	4%	25	0%	1	-5%
Cc1csc(Nc2ccccc2)[n+]1C	1%	-8%[46.1 µM]	67	3%	36*	2%
CCOc1ccc([N+](=O)[O-])cc1CNC1CCCCCCC1	x	x	-12	x	-4	x
CC(C)(C)c1csc(Sc2ccc([N+](=O)[O-])cn2)n1	-26%	u	50*	-9%	23*	u
O=C(Nc1nccs1)C1CC(=O)N(c2ccccc2)C1 (stereo not given)	-4%	-2%[46.1 µM]	2	11%	-5	4%[46.1 µM]
CCN(CC)C(=O)c1sc2c(c1C)c(=O)n(-c1ccc(C)c(C)c1)c(=O)n2CC(=O)Nc1ccc(OC)cc1OC	-28%	x	x	-18%	x	-2%[46.1 µM]
Cc1ccc(CNc2nc(C)c(-c3ccn(CCN4CCOCC4)n3)s2)o1	-4%	x	x	4%	x	x
CSc1cccc(NC(=O)CCc2ccccc2)c1	i	-15%[46.1 µM]	50*	-6%	18*	18%
Cc1cc(S(=O)(=O)N2CCCc3ccccc32)ccc1-n1cnnn1	8%	-20%[46.1 µM]	1	4%	-2	-19%
C/C(=N\NC(=O)c1c(C)nc2ccccn12)c1ccc(N2CCOCC2)cc1	-1%	-5%[46.1 µM]	42	-9%	28*	18%[46.1 µM]
COc1ccc2c(C)nc(Nc3nc(C)c(C)c(=O)[nH]3)nc2c1	x	u	25	x	48*	u
COc1ccc(OCC(=O)N/N=C(\C)c2ccc(OC)cc2)cc1	-4%	-21%[46.1 µM]	-3	-6%	20	u
O=C(Nc1ccc(F)cc1F)c1csc(-c2ccccc2)n1	-18%	29%[46.1 µM]	70*	-10%	24*	6%
CC(C)NC[C@@H](O)COc1ccc(CC(N)=O)cc1	-16%	u	x	-11%	x	x
O=C(NC1CCCCCC1)c1cc2c(=O)n3ccccc3nc2s1	-9%	16%[46.1 µM]	75*	-4%	29*	-1%
S=C(Nc1ccc(Cl)cc1Cl)NC1CCCCC1	x	-12%	-2	-26%	-1	u
COc1cc(OC)c2ccc(=O)oc2c1C(CCN1CCCC(C)C1)c1ccc2c(c1)OCO2 (stereo not given)	-14%	x	124*!	u	44*!	x
CCCN1C(=O)S/C(=C\c2ccc(N3CCOCC3)o2)C1=O	u	-27%[46.1 µM]	98*	38%	41*	4%
O=C(/C=C/c1ccc(OC(F)F)cc1)Nc1cccc(S(=O)(=O)NC2=NCCCCC2)c1	u	u	57*	u	29*	10µM*
O=C(O)CC/C(=C\c1cc([N+](=O)[O-])ccc1Cl)c1nc2ccccc2s1	-13%	7%	-7	-8%	-3	-9%
O=C(O)c1ccc2c(c1)C(=O)N(NC(=O)c1ccccc1)C2=O	u	2%	61*	u	31*	0%
COc1ccc(NC(=O)Nc2ccc3nonc3c2)cc1	i	u	66*	-8%	34*	2%
Cc1cc(C(=O)COC(=O)c2ccco2)c(C)n1Cc1ccco1	x	u	-12	x	-2	15µM*
CCc1ccccc1NC(=O)c1ccc(CN2C(=O)CCn3nc(C)cc32)cc1	6%	x	x	6%	x	-17%[46.1 µM]
SMILES	Vaccinia mCherry	Marburg entry inh	Shiga toxin inh	VACV Venus inh	CHX counter	LASV entry inh
O=C(Nc1ccccc1N1CCOCC1)c1ccc2nc[nH]c2c1	-16%	u	6	-19%	1	-10%
CC(=O)Nc1ccc(C(=O)OCCCOC(=O)c2ccc(NC(C)=O)cc2)cc1	x	x	-2	x	-2	x
Cc1nc2ccc(N=NC3=C(O)CCCC3=O)cc2s1	i	-4%[46.1 µM]	72*	-3%	50*	4%
CN(C)CCNC(=O)C1CCN(Cc2cc3ccccc3n2Cc2ccccc2)CC1	-9%	x	x	-10%	x	u
CCOc1ccc(CCN2C(=O)C3C4C=CC(C4)C3C2=O)cc1OCC (stereo not given)	x	x	7	x	-3	x
CC[n+]1c(C)cc2c(sc3ccccc32)c1C	x	x	2	x	1	x
O=C(Nc1ccc(F)cc1F)c1cc(S(=O)(=O)N2CCCCC2)c[nH]1	-23%	x	x	-13%	x	u
Cc1ccccc1-c1ncc(CN2CCN(C3CCCCC3)C(CCO)C2)cn1 (stereo not given)	x	x	16	x	22*	x
Cc1cccc(S(=O)(=O)c2cn(C)c3cc(N4CCCCCC4)c(F)cc3c2=O)c1	-9%	x	x	-7%	x	3%[46.1 µM]
C=CCNC(=O)c1cc2c(=O)n3ccccc3nc2s1	x	x	72*	x	34*	x
Cc1cc(CCNC=O)c(C)c2c1sc1ccccc12	-7%	4%	x	-22%	x	7%[46.1 µM]
CCOC(=O)NC(=O)CSc1nc(C)cc(C(F)(F)F)c1C#N	x	3%	84*	x	31*	20%
O=C1c2[nH]nc(-c3ccccc3O)c2C(c2ccccc2F)N1Cc1ccco1 (stereo not given)	x	-1%	-11	x	-2	5.2µM*
CC(=O)OCC#CCSc1nnc(-c2cccc(Br)c2)o1	u	-11%[46.1 µM]	x	u	x	-1%[46.1 µM]
CCOc1c(OC(C)=O)ccc(/C=C/c2ccc3cccc(OC)c3n2)c1[N+](=O)[O-]	u	4%	36*	u	40*	u
Fc1ccc(Nc2ccnc(C(F)(F)F)c2)cc1	x	x	-3	x	-3	x
Cc1cc(C(=O)N/N=C/c2cc(Cl)cc([N+](=O)[O-])c2O)n[nH]1	-4%	u	-4	-1%	-1	-5%[46.1 µM]
C=CCNc1oc(-c2ccc(OC)cc2)nc1C#N	x	-21%	78*	x	43*	u
CCOC(=O)c1ccc(NC(=O)Nc2ncccc2C)cc1	x	x	-2	x	8	x
O=C(O)CCC(=O)Nc1ccccc1C(=O)Nc1ccccc1	x	19%	21	x	4	-5%
CN(C)c1ccc(NC(=O)CCn2c(=S)oc3ccccc32)cc1	x	x	95*	x	55*	x
CN(C(=O)Nc1cccc([N+](=O)[O-])c1)c1ccccc1	0%	u	x	-7%	x	12%
N/C(=N\OC(=O)COc1ccc(Cl)cc1Br)c1cccnc1	9%	-17%[46.1 µM]	113*	0%	31*	7%
CCc1ccc(NC(=O)CCc2c(C)nn(-c3ccc(N4CCCC4)nn3)c2C)cc1	0%	x	x	-14%	x	-5%[46.1 µM]
CCn1cc(-c2csc(N)n2)c(C)n1	-2%	5%[46.1 µM]	14	-1%	11	-2%
O=C(O)CCCSc1nccn1-c1ccccc1	i	14%[46.1 µM]	-11	-1%	13	0%
